The text below walks through data of PubChem BioAssay AID651956 (Broad Institute, 2012).

Potency and affinity values are given separately. Results filed as inconclusive are left out. The source made the active and inactive calls.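 How the source made its calls: active means in every test run, a fitted half-maximal concentration for signal decrease at or below twice the highest tested concentration; inconclusive means runs disagree, flat 30 to 70% decrease, or poor fit; inactive means the rest.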

The test can be described thus: activation of miR-122 Renilla sensor silencing – cell-based, Huh7 psiCHECK-miR122, Renilla luciferase, cherry-picked, dose response (AID 651956).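 Further: 0% = median neutral control wells and -100% = median positive control wells.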 Conditions: Huh7 psiCHECK-miR122 Renilla luciferase reporter, 48 h; series mostly up to 35 µM; activity change, negative = signal decrease: at the top concentration.
On to `Cc1[nH]c(=O)c(C#N)cc1-c1ccccc1`, for which the “activity change, negative = signal decrease” value was -28.5% (inactive).
Then `CCCNC(=O)C[C@H]1CC[C@@H]2[C@H](COc3ccc(NC(=O)c4cc(F)cc(F)c4)cc3C(=O)N2C)O1`, with -28.6% (inactive); and `COc1cccc(OCc2cc(/C=N/Nc3ccc(C(=O)O)cc3)ccc2OC)c1`, with 107% (inactive).
With `COc1cccc(CNC(=O)C[C@@H]2CC[C@H]3[C@H](COc4ccc(NC(C)=O)cc4C(=O)N3C)O2)c1` the figure was 215% (inactive); with `CCNC(=O)C[C@@H]1CC[C@@H]2[C@@H](COc3ccc(NC(=O)c4ccccc4)cc3C(=O)N2C)O1`, 57.6% (inactive); with `CN(C)CCCNC(=O)C[C@H]1CC[C@H]2[C@H](COc3ccc(NS(C)(=O)=O)cc3C(=O)N2C)O1`, -3.73% (inactive).
Then `COc1cccc(NC(=O)N2[C@H](CO)[C@@H](c3ccccc3)[C@H]2CNCC(C)C)c1`, with -34.4% (inactive).
Consider `CC(=O)N1[C@H](CN(C)S(=O)(=O)c2ccccc2)[C@H](c2ccccc2)[C@@H]1CO`, for which the “activity change, negative = signal decrease” value was -17.7% (inactive).
Then `COc1cccc(C(=O)Nc2ccc3c(c2)C(=O)N(C)[C@@H]2CC[C@@H](CC(=O)NCc4ccc(F)cc4)O[C@@H]2CO3)c1`, with 22.5% (inactive); and `COC(=O)C[C@@H]1CC[C@H]2[C@@H](COc3ccc(NC(=O)c4ccc(F)c(F)c4)cc3C(=O)N2C)O1`, with 134% (inactive).
With `CN1C(=O)c2cc(NC(=O)Cc3ccccc3)ccc2OC[C@H]2O[C@@H](CC(=O)NC3CCC3)CC[C@H]21` the figure was -7.88% (inactive).
Then `CCCNC(=O)N1C[C@@H]2[C@H](c3ccccc31)[C@H](CO)N2C(=O)C1CCOCC1`, with -8.33% (inactive); and `CC(C)NC(=O)N(C)C[C@H]1Oc2cc(C#C[C@H](C)O)ccc2S(=O)(=O)N([C@@H](C)CO)C[C@H]1C`, with 67.8% (inactive); and `O=C(Nc1ccccc1F)N1C[C@H]2[C@@H](c3ccccc31)[C@@H](CO)N2C(=O)C1CC1`, with -13.7% (inactive).
On to `C[C@H]1CN([C@@H](C)CO)S(=O)(=O)c2ccc(C#Cc3ccccc3F)cc2O[C@@H]1CN(C)C(=O)c1ccc2c(c1)OCO2`, for which the “activity change, negative = signal decrease” value is -132% (inactive).
With `O=C(COc1ccccc1F)N1CCc2ccccc2C1` the figure was 42.4% (inactive); with `C[C@H](NC(=O)C[C@@H]1CC[C@H]2[C@H](COc3ccc(NS(=O)(=O)c4ccc(Cl)cc4)cc3C(=O)N2C)O1)c1ccccc1`, 70.4% (inactive).
`CCCNC(=O)N1[C@H](CO)[C@@H](c2ccccc2)[C@H]1CNC(=O)c1ccccc1`: the “activity change, negative = signal decrease” value was -30.3% (inactive).
With `CN1C(=O)c2cc(NC(=O)c3cccc(F)c3)ccc2OC[C@H]2O[C@H](CC(=O)N3CCc4ccccc4C3)CC[C@H]21` the figure was -41.6% (inactive); with `CCN(C[C@H]1N[C@@H](CO)[C@@H]1c1ccc(C2=CCCC2)cc1)C(=O)c1ccncc1`, -9.09% (inactive).
With `CN(C(=O)C12CC3CC(CC(C3)C1)C2)C1CCS(=O)(=O)C1` (centres undefined) the figure was 24.3% (inactive); with `CO[C@@H]1CN(C)C(=O)c2ccc(NS(=O)(=O)c3cccc(F)c3)cc2OC[C@@H](C)NC[C@H]1C`, 19.1% (inactive).
Then `CCC(=O)N1[C@H](CN(C(C)C)S(C)(=O)=O)[C@@H](c2ccccc2)[C@@H]1CO`, with -31.1% (inactive).
Turning to `CCC(=O)N1[C@H](CO)[C@H]2c3ccccc3N(C(=O)CC(F)(F)F)C[C@H]21`, the “activity change, negative = signal decrease” value is -34.8% (inactive).
Then `OC[C@H]1[C@@H](c2ccccc2)[C@H](CNCC2CCC2)N1CC1CC1`, with 30.6% (inactive).
With `COCCNC(=O)C[C@@H]1CC[C@@H]2[C@H](COc3ccc(NS(=O)(=O)c4ccc(Cl)cc4)cc3C(=O)N2C)O1` the figure was 10.6% (inactive).
With `CCCNC(=O)C[C@H]1CC[C@H]2[C@@H](COc3ccc(NC(=O)c4cc(F)cc(F)c4)cc3C(=O)N2C)O1` the figure was 50.3% (inactive); with `NS(=O)(=O)c1ccc(Nc2nc(-c3cccnc3)cs2)cc1`, -28.5% (inactive).
With `CCOc1ccc(C(CCc2ccccc2)NC(=O)c2ccccc2F)cc1OCC` (centres undefined), the “activity change, negative = signal decrease” value was 122% (inactive).
Regarding `CCNC(=O)Nc1ccc2c(c1)C(=O)N(C)[C@H]1CC[C@H](CC(=O)NCc3ccccc3F)O[C@H]1CO2`, the “activity change, negative = signal decrease” value was 62% (inactive).
Then `CCCCC(=O)NC(c1ccccc1OC)c1ccc2cccnc2c1O` (centres undefined), with 4.09% (inactive); and `CNc1nc(NCC2CCCCC2)c2sccc2n1`, with -42% (inactive).
With `COc1ccc(OC)c(Nc2cc(C)nc3ccc(C)cc23)c1` the figure was -95.2% (inactive).
Then `Cc1ccc(Nc2c(-c3ccccn3)nc3cc(C)ccn23)cc1`, with -26.2% (inactive).
With `C/C=C/c1ccc([C@H]2[C@@H](CO)N(C(=O)C3CC3)[C@H]2CNC(=O)NC(C)C)cc1`, the “activity change, negative = signal decrease” value is 6.55% (inactive).
With `CC(C)C(=O)Nc1ccc2c(c1)C(=O)N(C)[C@@H]1CC[C@@H](CC(=O)NCCc3ccccc3)O[C@H]1CO2` the figure was 2.42% (inactive).
Then `COc1ccccc1NC(=O)Nc1ccc2c(c1)C(=O)N(C)[C@H]1CC[C@H](CC(=O)Nc3ccc4c(c3)COC4)O[C@@H]1CO2`, with 78.8% (inactive).
As for `O=C(C1CCOCC1)N1C[C@H]2[C@@H](c3ccccc31)[C@@H](CO)N2Cc1ccccc1`, the “activity change, negative = signal decrease” value is -21.2% (inactive).
Take `Cc1ccc(-c2noc(CCC(=O)Nc3ccccc3C)n2)cc1`: the “activity change, negative = signal decrease” value was -15.5% (inactive).
